Hits are enriched below; roughly 7.4% of the tested compounds scored in any of these assays.
NPC1 promoter act: NPC1 promoter activation | Potency, µM (top dose mostly 9.22 µM), for the others: at the top dose activation, most hits filed as activators | Huh7 NPC1 promoter luciferase reporter, 24 h | actives 2.4% (n = 320,000); also: % of control where 0% means no effect; nearly all actives have a fitted effect of over 60% in size
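NPC1 promoter–luciferase Huh7 cells; 24 h compound; luminescence.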
FLuc counter: inhibits or activates purified firefly luciferase, miR-21 counter-screen | P08659 | purified FLuc, Km substrates, luminescence inhibition | Potency, µM (titrated, usually from 57.5 µM), inactives show top-dose activity change, negative = inhibition, actives largely listed as inhibitors | actives 6.9% (n = 360,000);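 also: plate controls were vehicle for no effect and reference inhibitor for full effect; nearly all actives have a fitted effect of over 55% in size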
Target sequence (P08659 whole entry, looked up): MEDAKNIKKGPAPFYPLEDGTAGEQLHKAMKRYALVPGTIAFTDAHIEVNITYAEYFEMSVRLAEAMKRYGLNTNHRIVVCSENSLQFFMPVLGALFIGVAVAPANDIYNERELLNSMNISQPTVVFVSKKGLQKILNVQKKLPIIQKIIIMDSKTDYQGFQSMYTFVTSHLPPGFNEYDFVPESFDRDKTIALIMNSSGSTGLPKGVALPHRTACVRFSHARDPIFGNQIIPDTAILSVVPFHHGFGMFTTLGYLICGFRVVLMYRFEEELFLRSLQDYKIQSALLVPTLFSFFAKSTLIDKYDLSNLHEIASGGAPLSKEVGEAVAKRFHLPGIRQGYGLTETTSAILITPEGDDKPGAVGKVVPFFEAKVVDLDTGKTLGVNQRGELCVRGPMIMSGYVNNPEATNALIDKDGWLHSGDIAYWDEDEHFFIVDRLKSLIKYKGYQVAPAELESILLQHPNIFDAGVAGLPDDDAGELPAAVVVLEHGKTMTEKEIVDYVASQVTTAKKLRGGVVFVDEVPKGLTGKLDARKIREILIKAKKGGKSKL
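Purified P. pyralis luciferase (10nM final) with 10uM D-luciferin and 10uM ATP (Km levels) in 50mM Tris acetate pH 7.5, 10mM Mg acetate, 0.01% Tween-20, 0.05% BSA; qHTS 6-point titration, ~60 µM downward; luminescence read.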
p53 reactivator: mutant p53 re-activation in reporter cells | AID 504706 | H1299 p53-A138V BP100-luciferase reporter, luminescence, 24 h | Potency, µM (highest dose often 92.2 µM), inactives show at the top dose activity change, positive = activation, actives largely listed as activators | actives 0.063% (n = 320,000); also: % of control where 0% means no effect; nearly all actives have a fitted effect of over 45% in size
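H1299 (p53-null), stable ts p53-A138V + BP100-Luc; 1000 cells/well, Opti-MEM/10% FBS; cpd 4 pt, 1:5; 24 h, 37 deg C, 5% CO2; detection reagent 10 min RT; luminescence.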
SMN2 splice enh: enhancers of SMN2 splice variant expression. HEK293 SMN2-luciferase splicing reporter, luminescence, 30-36 h. Potency, µM (top dose mostly 46.1 µM), without a hit: at the top dose activity change, positive = activation, actives largely listed as activators. actives 2.8% (n = 210,000); also: % of control where 0% means no effect; nearly all actives have a fitted effect of over 55% in size
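HEK293 cells carry an SMN2 […]–luciferase reporter in which exon 7 inclusion puts luciferase in frame. Cells were plated 10-12 h before compound addition, then incubated 30-36 h at 37C. ONE-Glo luminescence was read; sodium butyrate at 4.5 mM final served as control.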
Rab9 prom act: Rab9 promoter activation. Huh7 Rab9 promoter-luciferase reporter, luminescence, 24 h. Potency, µM (doses to about 9.22 µM), without a hit: top-dose activation, negative = inhibition, usual class: activators. actives 2.8% (n = 320,000). AID 485297; also: % of control where 0% means no effect; nearly all actives have a fitted effect of over 60% in size
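Cells were plated at 1500 per well in reduced-serum medium with 10% FBS and left 2 h. Compound in DMSO was then added for 24 h at 37 °C. Reporter signal was read by luminescence after 10 min with luciferase detection reagent.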
ELG1 genotox: induces genotoxicity in HEK293T cells with luciferase-tagged ELG1; actives 1.3% (n = 330,000); Potency, µM (highest dose often 46 µM), for inactives: top-dose activity change, positive = activation, hits mostly activators; HEK293T ELG1-luciferase reporter, luminescence, 16 h; AID 504466; also: % of control where 0% means no effect; nearly all actives have a fitted effect of over 60% in size
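16 hr compound incubation (37 °C, 5% CO2) of HEK293T cells carrying luciferase-tagged ELG1; luciferase then measured by ONE-Glo luminescence after 30 min at RT.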
The depositor's hits bear a star. Calls follow the shape of the dose curve; as a rule, active = well fitted curve in the direction sought with a large enough effect; inconclusive = small, poorly fitted or top-dose-only effect, or another doubt; inactive = no such curve, though single readings can be large; an effect the other way counts as inactive or inconclusive. Potency is read from the fitted curve at half-maximal effect.

`CCN(CC)c1ccc(/C=N/NC(=O)c2ccoc2C)c(O)c1` gave NPC1 promoter act inconclusive, FLuc counter 2.7µM*, p53 reactivator inconclusive, Rab9 prom act -7% and ELG1 genotox 16µM*.
Screening O=C(Nc1ccc(C(F)(F)F)cc1)C(Cc1ccccc1)n1cccc1 (centres undefined) returned FLuc counter -4% and SMN2 splice enh -18%.
Screening CCC(C)NC(=O)COCc1cc(-c2ccc3c(c2)OCO3)on1 (centres undefined) returned NPC1 promoter act 6%, FLuc counter inconclusive, p53 reactivator 18%, Rab9 prom act -2% and ELG1 genotox 2%.
CC(=O)Nc1cccc(C(=O)NCCc2ccco2)c1 was read as NPC1 promoter act inconclusive, FLuc counter inconclusive, p53 reactivator 28%, Rab9 prom act inconclusive and ELG1 genotox 23µM*.
For O=C(CSc1ccccn1)Nc1ccc2c(c1)C(=O)c1ccccc1C2=O the results were NPC1 promoter act 2.8µM*, FLuc counter inconclusive, p53 reactivator 10%, SMN2 splice enh 10µM*, Rab9 prom act 4µM* and ELG1 genotox 16µM*.
COc1cccc(C(c2sc3nc(C)nn3c2O)N2CCN(c3ccccc3F)CC2)c1 (centres undefined) was read as NPC1 promoter act -4%, FLuc counter 0%, p53 reactivator -13%, SMN2 splice enh 16%, Rab9 prom act -3% and ELG1 genotox -6%.
For O=C(NC(Cc1ccccc1)C(=O)O)c1ccccc1 (centres undefined) the results were NPC1 promoter act -3%, FLuc counter -11%, p53 reactivator 5%, SMN2 splice enh -11%, Rab9 prom act 2% and ELG1 genotox 0%.
Cc1ccc(C)c(CNC(=O)c2ccc3c(c2)nc2n3CCCCC2)c1 was read as FLuc counter 15µM*.
CC(=O)Nc1ccc(-c2csc(N/N=C\c3ccncc3)n2)cc1 was read as NPC1 promoter act 18%, FLuc counter 7.6µM*, p53 reactivator 5%, Rab9 prom act 15% and ELG1 genotox -6%.
Screening COC(=O)c1c(-c2ccc(OC)cc2)sc2ccc(N3CCOCC3)cc12 returned p53 reactivator 7% and ELG1 genotox 4%.
`CCOc1ccc(NC(=O)/C=C/c2ccccc2)c([N+](=O)[O-])c1` gave NPC1 promoter act 25%, FLuc counter inconclusive, p53 reactivator inconclusive, SMN2 splice enh inconclusive, Rab9 prom act inconclusive and ELG1 genotox 17%.
`O=C(CC1C(=O)OCCN1Cc1ccccc1)Nc1cccc(Cl)c1` (centres undefined) gave FLuc counter 3% and SMN2 splice enh -9%.
`Cc1cccc(CN2C(=O)CC(c3ccc(Cl)cc3)c3c(C)nn(-c4nc(C)cc(C)n4)c32)c1` (centres undefined) gave FLuc counter -2%.
Screening Cc1ccc(-c2nc(NC(=O)CSc3nnc(C)s3)ns2)cc1 returned NPC1 promoter act 8%, FLuc counter 19µM*, p53 reactivator 18%, SMN2 splice enh 6%, Rab9 prom act -7% and ELG1 genotox 3%.
For CN/N=C(\Cc1nc2ccccc2[nH]1)c1ccc([N+](=O)[O-])cc1 the results were NPC1 promoter act inconclusive, FLuc counter 17µM*, p53 reactivator 4%, SMN2 splice enh inconclusive, Rab9 prom act inconclusive and ELG1 genotox 13%.
Screening O=C(Nc1ccc2c(c1)OCO2)c1cc(-c2cccnc2)nc2ccccc12 returned NPC1 promoter act 12%, FLuc counter inconclusive, p53 reactivator -3%, SMN2 splice enh -5%, Rab9 prom act 21% and ELG1 genotox -5%.
`Cc1cc(/C=N\NC(=O)COc2cccc3cccnc23)c(C)n1-c1ccc(Br)cc1` gave NPC1 promoter act -4%, FLuc counter 4.8µM*, p53 reactivator 18%, SMN2 splice enh -45%, Rab9 prom act 0% and ELG1 genotox -2%.

Compound activity from PubChem BioAssay.
